Data published in PubChem BioAssay (EPA / NIEHS).
Inconclusive results are not listed. Active and inactive are the calls of the source. How the source made its calls: active means hit-call score of the fitted dose curve at least 0.9, where 1 is the maximum; inconclusive means response in the unintended direction; inactive means score below 0.9.

target: human Peroxisome Proliferator-activated Receptor alpha (PPARa), PPARA (gene 5465) (UniProt Q07869); assay: ATG_PPARa_TRANS: Attagene TRANS-FACTORIAL HepG2 Assay for human Peroxisome Proliferator-activated Receptor alpha (PPARa) (AID 2283001);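 on AC50: potency for gain of reporter signal over DMSO so agonist or activator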
Sequence (Q07869 whole entry, looked up): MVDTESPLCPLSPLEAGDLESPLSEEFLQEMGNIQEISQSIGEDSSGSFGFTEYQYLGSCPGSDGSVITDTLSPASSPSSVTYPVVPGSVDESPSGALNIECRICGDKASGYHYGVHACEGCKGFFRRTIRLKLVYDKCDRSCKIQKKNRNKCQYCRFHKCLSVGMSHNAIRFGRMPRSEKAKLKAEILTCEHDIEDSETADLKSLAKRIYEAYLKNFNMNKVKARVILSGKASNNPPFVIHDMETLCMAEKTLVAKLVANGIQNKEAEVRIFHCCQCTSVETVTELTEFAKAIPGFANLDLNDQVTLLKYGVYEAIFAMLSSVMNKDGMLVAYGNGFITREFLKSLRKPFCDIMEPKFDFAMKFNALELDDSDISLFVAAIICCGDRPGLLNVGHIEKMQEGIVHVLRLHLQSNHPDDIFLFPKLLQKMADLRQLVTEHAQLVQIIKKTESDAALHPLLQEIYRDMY
Procedure: ATG_TRANS is a cell-based, multiplexed-readout assay that uses HepG2, a human liver cell line, with measurements taken at 24 hours after chemical dosing in a 24-well plate.ATG_PPARa_TRANS is one of 30 assay component(s) measured or calculated from the ATG_TRANS assay. It is designed to make measurements of mRNA induction, a form of inducible reporter, as detected with fluorescence intensity signals by Reverse transcription polymerase chain reaction (RT-PCR) and Capillary electrophoresis technology.Data from the assay component ATG_PPARa_TRANS was analyzed into 1 assay endpoint. This assay endpoint, ATG_PPARa_TRANS, was analyzed in the positive analysis fitting direction relative to DMSO as the negative control and baseline of activity. Using a type of inducible reporter, measures of mRNA for gain-of-signal activity can be used to understand the reporter gene at the transcription factor-level as they relate to the gene PPARA. Furthermore, this assay endpoint can be referred to as a primary readout, because this assay has produced multiple assay endpoints where this one serves a reporter gene function. To generalize the intended target to other relatable targets, this assay endpoint is annotated to the nuclear receptor intended target family, where the subfamily is non-steroidal.
Human liver HepG2 cells are transiently transfected with multiple reporter transcription units (MRTUs) in 6-well plates using FuGene 6 reagent (Roche; 3 ml FuGene/1 mg DNA). The MRTU constructs are regulated by a cis-regulating element (promoter). […] A major difference between the CIS and TRANS system is that in CIS activities of endogenous TFs are measured, whereas the TRANS assay evaluates changes in activities of exogenous, chimeric NR-Gal4 proteins. […] At the end of 24 hour incubation, total RNA was isolated using TriZol reagent (Invitrogen). The isolated RNA is then reverse-transcribed using oligo(dT) primer and Mo-MLV reverse transcriptase (Invitrogen) with DNAse I (Ambion) treatment for 30 min. The one-tenth of the produced cDNA was amplified by PCR using Taq DNA polymerase (Invitrogen) and two reporter sequence-specific primers. The PCR products were fluorescently labeled by primer extension with 6-arboxyfluorescein (6-FAM) 5'-labeled reporter sequence-specific primer (2 min at 95 C, 20 s at 68 C and 10 min at 72 C) and these products were digested with 5U of HpaI (New England Biolabs) for 2h at 37 C. The fragments were purified using Qiaquick PCR columns (Qiagen), analyzed on an ABI 3130xL genetic analyzer (Applied Biosystems) with peak positions identified by using a set of X-rhodamine (ROX)-labeled MapMarker1000 molecular weight standards (BioVentures). The raw capillary electrophoresis data was processed using Attagraph software (Attagene).

outcome, inactive:
C=C(C)C(=O)OCCCCCC, CC/C=C\CCO, CCCCCCCCCCC1CO1 (stereo not given), O=C(O)/C=C/C(=O)O, COc1ccccc1OCC(O)CO (stereo not given), CCCCCC1CCCC(=O)O1 (stereo not given), COc1c2occc2cc2ccc(=O)oc12, CCC(C)(CCC(C)C)C(=O)O (stereo not given), CCO[Si](OCC)(OCC)c1ccccc1, CCOC(=O)c1ccccc1, CN(C)N=Nc1ccccc1, COC(=O)CCSCCC(=O)OC, C=C(C)C(=O)OCC1CCCO1 (stereo not given), C=CCOC(=O)C(=C)C, NCc1ccccc1, CCCC(=O)OC/C=C(\C)CCC=C(C)C, CC(=O)OC(C)(C)Cc1ccccc1, O=[N+]([O-])c1ccccc1C(F)(F)F, C[C@H]1C[C@H]2[C@@H]3CCC4=CC(=O)C=C[C@]4(C)[C@@]3(F)[C@@H](O)C[C@]2(C)[C@@]1(O)C(=O)CO, C=CC(C)(CCC=C(C)C)OC(=O)c1ccccc1 (stereo not given), O=S(=O)(O)c1cccc2ccccc12, C1=CCC=C1, O=C1NC(=O)[C@@H]2CC=CC[C@H]12, O=C(OCc1ccccc1)c1ccccc1, CCCC[N+]1(C)CCCC1, CO[Si](CCCNCCN)(OC)OC, Sc1nc2ccccc2s1, Oc1ccc(Oc2ccccc2)cc1, C[Si](C)(C)O[Si](C)(C)O[Si](C)(C)C, Cc1cc(C)c(S(=O)(=O)O)cc1N=Nc1cc(S(=O)(=O)O)c2ccccc2c1O, O=C(O)Cc1c[nH]c2ccccc12, NC(N)=Nc1nc(CSCCC(N)=NS(N)(=O)=O)cs1, OCCOCCOCCOCCOCCO, CCCCCCCCCC/C=C/C1CC(=O)OC1=O (stereo not given), CC(=O)CCc1ccccc1, CC(O)(P(=O)(O)O)P(=O)(O)O

AC50, active:
CCCCCCC1CCCC(=O)O1 (stereo not given) 27.3 µM, CC(C)(Oc1ccc(Cl)cc1)C(=O)O 29.8 µM, CCCc1c(OCCCCc2nn[nH]n2)ccc(C(C)=O)c1O 27.7 µM, CCCCCCC(O)CCCCCCCCCCC(=O)OC (stereo not given) 7.36 µM
